In PubChem BioAssay (NCI):
Where “and” joins values, the source holds several entries; their conditions need not be identical. Identical values can stand only once. This is part of a sample that, as a whole, favours compounds with a hit. Of some 83,000 tested, about 20% had one in any assay.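 Cell lines were cultured in 96-well plates, exposed to a single compound concentration, and assessed for percent growth 48 hours later.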 Values without a mark were called inactive. Calls of active or inactive are those of the source. Rule for the calls: active = growth percent below 10; inactive = the rest.

Test system: NCI-H23 lung
Assay: NCI-60 one-dose screen, 48 h (100 = growth as untreated, 0 = no growth, -100 = all killed)
Conditions: 10 µM unless noted

| SMILES | growth |
| --- | --- |
| O=c1ccc(Cn2c(C(F)(F)F)cc3c(Cl)ncnc32)c[nH]1 | 17.7% |
| CC[C@]12C=CCN3CC[C@]4(C(=C(C(=O)OC)C1)Nc1cc(OC)c([C@@H]5[C@H]6O[C@H]6[C@@]6(CC)CC(C(=O)OC)=C7Nc8cc(O)ccc8[C@@]78CCN5[C@@H]68)cc14)[C@@H]32 | -18.8% (active) |
| COc1ccc2[nH]cc(-c3cc4nc(-c5cn(C)c6ncccc56)cc(N)n4n3)c2c1 | 13.9% |
| COc1ccc2[nH]c(=O)cc(-n3ncc(C(=O)/C=C/c4cc(OC)c(OC)c(OC)c4)c3C)c2c1 | -45.1% (active) |
| COc1ccc(/C=C/c2nc3ccccc3n3c(-c4cccc([N+](=O)[O-])c4)nnc23)cc1 | -78.1% (active) |
| O=C(Nc1ccc(Cl)c(C(F)(F)F)c1)N1CCN(c2cc(-c3cn(-c4ccccc4)nc3-c3cccc(O)c3)ccn2)CC1 | -27.3% (active) |
| O=C1Nc2ccccc2/C1=C/C(=O)c1cc2ccccc2oc1=O | 93.4% |
| CN1CCN(C(=O)Oc2cc3c(c4ccccc24)[C@H](CCl)CN3C(=O)c2cc3cc(OCCCN4CCC4)ccc3[nH]2)[C@H]2CSSC[C@H]21 | -65% (active) |
| NS(=O)(=O)c1ccc(Nc2nc(N/N=C/c3cc(Br)c(O)c(Br)c3)nc(Nc3ccccc3)n2)cc1 | 27.7% |
| COc1ccc2c(c1)C(Sc1ccc(Cl)cc1)c1c(nc(N)c(C#N)c1N)O2 (configuration not stated) | 74.6% |
| CS(=O)(=O)Nc1cccc(-n2c(COc3ccc(OC(F)(F)F)cc3)nc3ccccc32)c1 | 84.7% and 104% |
| OCCn1cc(-c2nc3ccc4[nH]ncc4c3c3c2CCCC3)cn1 | 43.1% |
| Cn1cc(-c2cc(N)n3nc(-c4c[nH]c5ccc(F)cc45)cc3n2)c2cccnc21 | -68.2% (active) |
| COc1ccc2c(c1)N=c1c-2cc2c(O)[nH]c(=S)n2c1=O | 43.1% |
| O=C(NN1C(=O)/C(=C/C=C/c2ccc([N+](=O)[O-])o2)SC1=S)c1ccncc1 | -88.8% (active) |
| Cn1cc(-c2cc(N)n3nc(-c4c[nH]c5ccccc45)cc3n2)c2cc(Br)ccc21 | -75.2% (active) |
| Cn1cc(-c2cc(N)n3nc(-c4c[nH]c5ccccc45)cc3n2)c2ccccc21 | -73.4% (active) |
| O=C1c2cccc3c(N4CCN(c5ccccc5)CC4)ccc(c23)C(=O)N1c1cccc(-c2nn(-c3ccccc3)cc2-c2nc3ccccc3s2)c1 | 88.5% |
| O=C(c1ccc(O)cc1)C1[C@H](c2ccccc2Br)[C@@H](c2ccccc2)NC12C(=O)Nc1ccccc12 (some centres not stated) | 34.3% |

| SMILES | growth |
| --- | --- |
| COc1ccc(-c2cc(C(=O)N=Nc3c(O)[nH]c4ccc(Cl)cc34)c3ccccc3n2)cc1 | 14.3% |
| CC(C)(C)OC(=O)N1CCC2(CC1)Oc1ccccc1[C@H]1CC(c3ccc(Br)cc3)=NN12 | 80.9% |
| Cc1cc(C(NC(=O)CCCCCNc2cccc3c2C(=O)N(C2CCC(=O)CC2=O)C3=O)c2cccc(N(C)C)c2)c(O)c2ncccc12 (configuration not stated) | 24% |
| O=C(c1ccc(O)cc1)C1[C@H](c2ccc(Cl)cc2)[C@@H](c2ccccc2)NC12C(=O)Nc1ccc(Br)cc12 (some centres not stated) | -58.7% (active) |
| Cc1ccc(C(=O)C[n+]2cccc3c4ccccc4ccc32)cc1 | 27.4% |
| C#CCN(C)CCCOc1ccc(N(CC)C(=O)c2cc(C(C)C)c(O)cc2O)cc1Cl | -5.94% (active) |
| O=C(OCCOCCO)N(c1cccc(Br)c1)c1nc(SCCN2CCOCC2)nc2c1cnn2CC(Cl)c1ccc(Br)cc1 (configuration not stated) | -0.582% (active) |
| COc1ccc(-c2nc3ccc(-c4nnc(SCC(=O)Nc5ccc(/C(C)=N\O)cc5)o4)cc3[nH]2)cc1 | 42.6% |
| Clc1ccc2c(NCCNC34CC5CC(CC(C5)C3)C4)ccnc2c1 | -73.2% (active) |
| CCOc1ccc(-c2cc(-c3cc(C(C)C)c(O)cc3C)nn2-c2ccc(S(N)(=O)=O)cc2)cc1 | 27.6% |
| Cc1ccc(N=Nc2c(N)nn3c(-c4cc5cc(Br)ccc5oc4=O)ccnc23)cc1 | 21.7% |
| COc1ccc(SC2c3cc(OC)ccc3Oc3nc(N)c(C#N)c(N)c32)cc1 (configuration not stated) | 85.6% |
| O=C1Nc2ccc(F)cc2/C1=C/C(=O)c1cc2ccccc2oc1=O | 96.1% |
| COc1ccc2[nH]cc(-c3cc(N)n4nc(-c5c[nH]c6ccccc56)cc4n3)c2c1 | -12.1% (active) |
| O=C1Nc2cc(-c3ccc(NS(=O)(=O)c4ccc(F)c(Cl)c4)cc3)ccc2/C1=C/c1ccc[nH]1 | -25.5% (active) |
| CCOC(=O)/C(F)=C/C1CC1C1CCN(C(=O)OC(C)(C)C)CC1 (configuration not stated) | 93.8% |
| CN1CCN(CCS(=O)(=O)Nc2cc(-c3ccc4ncnc(Nc5ccc(F)c(Cl)c5)c4c3)cnc2Cl)CC1 | 13% |
| N#Cc1cc(-c2ccc3ncnc(N4CCc5cc(F)c(Cl)cc54)c3c2)cnc1N | 50.2% |
